Results on 40 molecules are retold here after PubChem BioAssay (NCATS).

Active and inactive are the calls of the source. The call rests on the fitted dose curve; in most records, active means well fitted curve in the direction sought with a large enough effect; inactive means no such curve, though single readings can be large or run the other way.

The target of this assay is Alpha-galactosidase (Coffea arabica) (UniProt Q42656). As to the kind of experiment: Counterscreen for Glucocerebrosidase Inhibitors: qHTS Assay for Coffee Bean alpha-Galactosidase at pH 5.9 (AID 998). The settings on record: coffee bean alpha-galactosidase enzyme assay; series mostly up to 76.9 µM. The source says: NIH Chemical Genomics Center [NCGC]
Alpha-galactosidase (Coffea arabica), sequence (Q42656 whole entry, looked up): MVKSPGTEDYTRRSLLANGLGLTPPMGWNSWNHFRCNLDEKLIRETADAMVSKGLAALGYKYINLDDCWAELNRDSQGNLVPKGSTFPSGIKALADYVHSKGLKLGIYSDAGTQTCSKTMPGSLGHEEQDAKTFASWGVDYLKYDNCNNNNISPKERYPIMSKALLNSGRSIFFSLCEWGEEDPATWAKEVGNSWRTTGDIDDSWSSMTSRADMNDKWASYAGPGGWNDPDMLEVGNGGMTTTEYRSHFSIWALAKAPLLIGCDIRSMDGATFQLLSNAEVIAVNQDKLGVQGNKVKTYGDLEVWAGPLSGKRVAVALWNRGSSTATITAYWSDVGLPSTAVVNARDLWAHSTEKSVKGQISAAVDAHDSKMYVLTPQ
NIH Molecular Libraries Screening Centers Network [MLSCN]
PI Name: Zheng, Wei [NIH]
Alpha-galactosidase is a homodimeric glycoprotein that hydrolyzes the terminal alpha-galactosyl moieties from glycolipids and glycoproteins. Deficiency of this enzyme results in Fabry Disease with progressive accumulation of globotriaosylceramide and other glycosphingolipids in vascular endothelial cells that causes renal failure, myocardial infarction and stroke, and premature death in patients. It has reported that the improper folding and trafficking of alpha-galactosidase resulted from the genetic mutations may account for a significant numbers of Fabry patients. […] We optimized this coffee bean alpha-galactosidase assay in 1536-well plate format as a counter-screen assay for identifying the selective small molecule inhibitors of other lysosomal enzymes.
NCGC Assay Protocol Summary:
This is a fluorogenic enzyme assay with 4-Methylumbelliferyl alpha-D-galactopyranoside as the substrate and green coffee bean […] (from Sigma-Aldrich) as the enzyme preparation. Upon the hydrolysis of this fluorogenic substrate, the resulting product, […]. 4-Methyllumbelliferone, can be excited at 365 nm and emits at 440 nm which can be detected by a standard fluorescence plate reader. Data were normalized to the controls for basal activity (without enzyme) and 100% activity (with enzyme). In the AC50 values were determined from concentration-response data modeled with the standard Hill equation.
Assay buffer: 50 mM citric acid, 0.005% Tween-20, pH 5.9. (pH 5.9 is an optimal condition for this enzyme assay.)
1536-well assay protocol for the coffee bean alpha-galactosidase:
(1) Add 2 ul/well of enzyme (2 nM final)
(2) Add 23 nL compounds in DMSO solution. The final titration was 0.7 nM to 77 uM.
(3) Add 1 ul of substrate (80 uM final)
(4) Incubate at room temperature for 20 min.
(5) Add 2 ul stop solution (1M NaOH and 1M Glycine mixture, pH 10)
(6) Detect the assay plate in a ViewLux plate reader (PerkinElmer) with Ex=365 nm and Em=440nm.
Keywords: Alpha-galactosidase, Fabry Disease, pharmacological chaperone, chaperone therapy, high throughput screening, alpha-galactosidase inhibitor, MLSMR, MLSCN, NIH Roadmap, qHTS and NCGC
For `Cc1nc2sccn2c(=O)c1CCN1CCC(=C(c2ccc(F)cc2)c2ccc(F)cc2)CC1`, the molecule was called inactive.

With `O=C1NCN(c2ccccc2)C12CCN(CCCC(c1ccc(F)cc1)c1ccc(F)cc1)CC2`, the outcome was inactive.

`C(=C\c1ccccc1)/CN1CCN(C(c2ccccc2)c2ccccc2)CC1`: the call was inactive.

For the molecule `O=C(O)CCc1nc(-c2ccccc2)c(-c2ccccc2)o1`, the call was inactive.

With `C[N+](C)(C)CCCCCCCCCC[N+](C)(C)C`, the molecule was called inactive.

In the case of `C[C@H](N)[C@H](O)c1ccc(O)c(O)c1`, the result was inactive.

In the case of `NCCc1cnc[nH]1`, the result was inactive.

For the molecule `N[C@@H](Cc1c[nH]c2ccc(O)cc12)C(=O)O`, the molecule was called inactive.

In the case of `C[N+](C)(C)CCOC(=O)CCC(=O)OCC[N+](C)(C)C`, the outcome was inactive.

For `CCCCC1C(=O)N(c2ccccc2)N(c2ccccc2)C1=O`, the molecule was called inactive.

Turning to `COc1ccc(CN(CCN(C)C)c2ccccn2)cc1`, the result was inactive.

Turning to `CNC[C@H](O)c1ccc(O)c(O)c1`, the outcome was inactive.

In the case of `Oc1cc(O)c2c(c1)O[C@H](c1ccc(O)c(O)c1)[C@H](O)C2`, the molecule was classed as inactive.

Take `OCc1cc(C(O)CNCCCCCCOCCCCc2ccccc2)ccc1O` (stereo not given): the result was inactive.

As to `CCC(=O)c1ccc2c(c1)N(CCCN(C)C)c1ccccc1S2`, the molecule was classed as inactive.

In the case of `O=C(Nc1ccc([N+](=O)[O-])cc1Cl)c1cc(Cl)ccc1O`, the molecule was called inactive.

For `O=C(c1ccc(F)cc1)C1CCN(CCn2c(=O)[nH]c3ccccc3c2=O)CC1`, the outcome was inactive.

For the molecule `Cn1cnc2c1c(=O)[nH]c(=O)n2C`, the outcome was inactive.

Take `CCCCCCCCC(=O)NCc1ccc(O)c(OC)c1`: the outcome was inactive.

With `CC1=C(CC(=O)O)c2cc(F)ccc2/C1=C\c1ccc(S(C)(=O)=O)cc1`, the molecule was classed as inactive.

`O=C(O)CN(CCOCCOCCN(CC(=O)O)CC(=O)O)CC(=O)O`: the molecule was classed as inactive.

For the molecule `O=C1N(c2ccccc2)c2ccccc2C1(Cc1ccncc1)Cc1ccncc1`, the molecule was classed as inactive.

With `COCC(=O)O[C@]1(CCN(C)CCCc2nc3ccccc3[nH]2)CCc2cc(F)ccc2[C@@H]1C(C)C`, the call was inactive.

As to `CCN(CC)CC(=O)Nc1c(C)cccc1C`, the outcome was inactive.

As to `COc1nc(C)nc(Cl)c1NC1=NCCN1`, the call was inactive.

Turning to `Clc1ccc(Cn2c(CN3CCCC3)nc3ccccc32)cc1`, the outcome was inactive.

In the case of `O=C1CC2(CCCC2)CC(=O)N1CCCCN1CCN(c2ncccn2)CC1`, the outcome was inactive.

Take `C[C@]12C=CC(=O)C=C1CC[C@H]1[C@@H]3C[C@@H](O)[C@](O)(C(=O)CO)[C@@]3(C)C[C@H](O)[C@@]12F`: the molecule was called inactive.

For the molecule `CN(C)C(=O)Oc1cccc([N+](C)(C)C)c1`, the molecule was classed as inactive.

Take `NC(N)=NC(=O)c1nc(Cl)c(N)nc1N`: the outcome was inactive.

As to `CCOC(=O)C(C)(C)Oc1ccc(Cl)cc1`, the result was inactive.

`CN(C(=O)CCCOc1ccc2[nH]c(=O)ccc2c1)C1CCCCC1`: the result was inactive.

Turning to `CC1=C(C)C(=O)C(CCCCC#CCCCC#CCO)=C(C)C1=O`, the molecule was classed as inactive.

As for `Cc1[nH]c(=O)c(C#N)cc1-c1ccc2nccn2c1`, the molecule was classed as inactive.

Take `CCCCNc1cc(C(=O)O)cc(S(N)(=O)=O)c1Oc1ccccc1`: the molecule was classed as inactive.

Take `CCc1cccc(N(C)C(N)=Nc2cccc3ccccc23)c1`: the result was inactive.

Take `Cn1c(=O)c2c(ncn2C)n(C)c1=O`: the outcome was inactive.

Take `C[C@]12CCC(=O)C=C1CC[C@@H]1[C@@H]2[C@@H](O)C[C@@]2(C)[C@H]1CC[C@]2(O)C(=O)CO`: the molecule was called inactive.

As for `O=C(CCNNC(=O)c1ccncc1)NCc1ccccc1`, the molecule was called inactive.

Turning to `CCNC(=O)N1CCN(CCCC(c2ccc(F)cc2)c2ccc(F)cc2)CC1`, the call was inactive.
